# Assay outcomes from PubChem.
# EBI2 block = antagonists of human EBI2 receptor; P32249; EBI2 beta-arrestin recruitment, luminescence, 7a,25-OHC stimulated; inhibition, % at 5 µM; hit rate 0.81% among 360,000; in the data active means inhibition above about 38%;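 further: enzyme fragment complementation signal reports receptor beta-arrestin coupling in cells; 0% = agonist plus DMSO wells and 100% = wells without agonist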
# SENP8 block-1 = inhibitors of human SENP8 protease. Q96LD8. purified SENP8, Z-RLRGG-aminoluciferin cleavage, luminescence. inhibition, % at 10 µM. hit rate 1.2% among 330,000; in the data active means inhibition above about 50%
# SENP7 block = SENP7 protease inhibition; AID 434973; inhibition, % at 5 µM; recombinant SENP7, Z-RLRGG-aminoluciferin luminescence, 40 min; Q9BQF6; hit rate 1.5% among 330,000;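 active means inhibition above about 50% at the single test dose, limit read from the data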;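 further: plate controls were DMSO with enzyme for no effect and no enzyme buffer wells for full effect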
# AHR activator = human AHR activation. activation, % at 5 µM. AID 2796. P35869. hit rate 2.5% among 320,000. AHR-responsive luciferase reporter cells, luminescence; in the data active means activation above about 47%;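 further: 0% = vehicle wells and 100% = reference agonist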
# Target sequence (P35869 whole entry, looked up): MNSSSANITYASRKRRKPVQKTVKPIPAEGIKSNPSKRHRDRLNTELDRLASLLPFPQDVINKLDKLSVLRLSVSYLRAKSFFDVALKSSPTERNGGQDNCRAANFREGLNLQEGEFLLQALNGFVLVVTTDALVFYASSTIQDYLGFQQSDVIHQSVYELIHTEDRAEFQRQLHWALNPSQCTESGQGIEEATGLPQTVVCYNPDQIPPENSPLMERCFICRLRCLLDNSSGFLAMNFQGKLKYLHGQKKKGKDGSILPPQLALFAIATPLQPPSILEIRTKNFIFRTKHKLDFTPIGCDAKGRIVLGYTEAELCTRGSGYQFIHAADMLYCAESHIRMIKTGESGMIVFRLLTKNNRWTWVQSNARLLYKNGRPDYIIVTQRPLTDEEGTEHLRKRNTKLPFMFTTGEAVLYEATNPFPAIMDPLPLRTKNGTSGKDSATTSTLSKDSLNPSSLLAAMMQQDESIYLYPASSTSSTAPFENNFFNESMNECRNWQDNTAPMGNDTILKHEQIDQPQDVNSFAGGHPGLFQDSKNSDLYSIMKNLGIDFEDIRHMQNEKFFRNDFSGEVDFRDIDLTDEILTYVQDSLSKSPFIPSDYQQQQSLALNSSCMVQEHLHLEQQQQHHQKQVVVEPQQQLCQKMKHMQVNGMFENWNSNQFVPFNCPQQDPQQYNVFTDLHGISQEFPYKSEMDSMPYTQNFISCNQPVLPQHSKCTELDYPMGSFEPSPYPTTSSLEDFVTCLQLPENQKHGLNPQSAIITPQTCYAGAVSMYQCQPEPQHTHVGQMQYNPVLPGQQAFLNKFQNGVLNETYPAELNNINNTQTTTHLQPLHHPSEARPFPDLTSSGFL
# SENP8 block-2 = inhibitors of human SENP8 protease; Q96LD8; recombinant SENP8, Nedd8 substrate fluorescence; inhibition, % at 20 µM; hit rate 0.64% among 360,000; in the data active means inhibition mostly above about 40%, no sharp cut-off; inactive means mostly below about 27%
# SENP6 inh = blocks the human protease SENP6; hit rate 1.8% among 330,000; AID 2599; Recombinant SENP6 catalytic domain, aminoluciferin luminescence; Q9GZR1; inhibition, % at 10 µM;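 active means inhibition above about 50% at the single tested dose, limit read from the data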;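 further: plate controls were DMSO wells with enzyme for no effect and DMSO wells lacking enzyme for full effect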
# EBI2 conf = confirmation of human EBI2 receptor antagonists | shares compounds with EBI2 block | EBI2 beta-arrestin luminescence, 7a,25-OHC antagonism | inhibition, % at 5 µM | hit rate 29% among 2,400 | AID 651997;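 active means inhibition of at least 50%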
# EBI2 ag = EBI2 agonism counter-screen; shares compounds with EBI2 block; EBI2-expressing cells, agonist mode, luminescence, 60 min; 0% vehicle, 100% 7α,25-dihydroxycholesterol control; activation, % at 5 µM; 2,400 tested, under 10 active;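 active means activation of at least 50%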
# bGal cs = inhibits E. coli beta-galactosidase, counter-screen for EBI2 antagonists; shares compounds with EBI2 block; purified beta-galactosidase, luminescent Galacton Star, 15 min; inhibition, % at 5 µM; hit rate 1% among 2,400; AID 652176;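 active means replicate-average signal at least 3 plate SD below neutral wells, shown as high inhibition, flagging enzyme-inhibiting false positives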;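 further: 0% = DMSO wells with enzyme and 100% = wells lacking enzyme; higher means stronger loss of beta-gal luminescence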
# Starred values were filed as active, the others as inactive; i = inactive; nt = not tested or not shown. A selection: hits, their analogues and other compounds. The true share with any hit is near 5%.
SMILES,EBI2 block,SENP8 block-1,SENP7 block,AHR activator,SENP8 block-2,SENP6 inh,EBI2 conf,EBI2 ag,bGal cs
O=C(Nc1cccc(-c2nn[nH]n2)c1)c1ccc(Br)s1,-9,30,28,-1,5,34,nt,nt,nt
CCOC(=O)C1(Cc2ccc(Cl)cc2)CCN(C(C)Cc2ccc(O)c(OC)c2)CC1 (stereo unspecified),47*,3,4,0,8,6,17,0,-8
Cc1[nH]c2ccc(-c3nnc(SCC(=O)N4CCCc5ccccc54)o3)cc2c1C,51*,7,9,8,-17,-25,47,3,5
Cc1ccc(SCC2(O)CCN(C(=O)c3ccc(Cl)cc3)CC2)cc1,47*,5,7,5,4,-10,46,-1,-19
C[C@@H]1ON(C)[C@H]2C[C@H]3c4cc(-c5cccc(F)c5)ccc4CCN3C(=O)[C@@H]12,-6,nt,nt,nt,-25,nt,nt,nt,nt
CN(C)S(=O)(=O)c1ccc(C(=O)NCC(=O)N/N=C/c2ccccc2Cl)cc1,72*,0,1,1,15,5,30,0,9
Cn1c(=O)c2c(nc(N/N=C/c3ccc(OC(=O)c4ccco4)cc3)n2Cc2ccccc2Cl)n(C)c1=O,54*,-3,-1,0,-186,-17,34,0,11
COc1ccc(NC(=O)C(=O)N/N=C/c2cc(C)n(-c3cccc(Cl)c3Cl)c2C)c(OC)c1,9,4,0,1,-58,-37,nt,nt,nt
CC(=O)c1cccc(Nc2nc(-c3cccnc3)cs2)c1,20,-31,-23,nt,-5,-48,nt,nt,nt
CN1C(=O)c2ccccc2CC12c1ccccc1C(=O)N2C (stereo unspecified),11,nt,nt,nt,18,nt,nt,nt,nt
COc1ccc2c(Cl)c(C(=O)N/N=C/c3c(C)[nH]c4ccccc34)sc2c1,-3,-7,5,24,-17,8,nt,nt,nt
COc1ccccc1Nc1nc(-c2sc(NC(=O)c3ccc([N+](=O)[O-])cc3)nc2C)cs1,nt,1,-1,19,nt,0,nt,nt,nt
Cc1cc(C(=O)NC(C)CCC(C)C)c2ccccc2n1 (stereo unspecified),7,3,1,4,2,-2,nt,nt,nt
CC(=O)CSc1nc2ccc(Nc3nc(N4CCOCC4)nc(N4CCOCC4)n3)cc2s1,44*,-3,-7,-3,19,-10,22,-1,-14
COCc1c(Br)c(C)nc2sc3c(=O)[nH]nnc3c12,-2,9,-10,8,9,-6,nt,nt,nt
O=C(/C=C/c1ccc(OCCCF)cc1)N1CCN(Cc2ccccc2)CC1,88*,-4,-3,4,22,6,50*,-1,-11
COc1cccc(-c2onc3ccc(C4(C)OCCO4)cc23)c1,48*,-10,5,28,-22,-7,11,0,8
Cc1cccc(NC(=O)C2CCN(S(=O)(=O)c3c(C)c(C)cc(C)c3C)CC2)n1,7,19,-4,7,2,2,nt,nt,nt
O=C(c1ccc(Br)cc1)N1CCN(S(=O)(=O)c2ccccc2)CC1,47*,-9,-9,3,6,-6,39,0,-12
COc1ccc(NC(=O)c2ccc3c(c2)C(=O)N(Cc2cccnc2)C3=O)cc1,53*,-12,8,2,17,-13,23,2,6
COc1ccc(CNc2oc(COc3ccc(Cl)cc3)nc2C#N)cc1,42*,-11,-7,5,15,-26,29,0,1
CCC1NC(=O)c2cc3ccccc3cc2-n2c1nc1cc(C)cc(C)c1c2=O (stereo unspecified),86*,nt,nt,nt,-26,nt,69*,-1,-11
O=C(CSc1ccc(Cl)cc1)Nc1ccccc1Oc1ccccc1,55*,8,6,5,23,7,24,0,-11
N/C(=N\OCc1ccc([N+](=O)[O-])cc1)c1ccncc1,-11,2,18,9,10,5,nt,nt,nt
COc1ccccc1NC(=O)c1cc(OC)c(OC)cc1[N+](=O)[O-],2,5,0,8,18,12,nt,nt,nt
SMILES,EBI2 block,SENP8 block-1,SENP7 block,AHR activator,SENP8 block-2,SENP6 inh,EBI2 conf,EBI2 ag,bGal cs
CCOc1ccc(-c2nc(N)ncc2-c2ccc(OC)cc2)c(O)c1,69*,-9,2,21,-28,-7,35,0,-11
O=C(c1ccc(Cl)cc1)C1CCN(C(=O)c2ccc(F)cc2)CC1,49*,-1,-13,-1,14,-10,14,1,7
COc1ccc(-c2nc3c(c(=O)[nH]c(=O)n3Cc3ccccc3)n2C)cc1,10,-2,5,3,-385,22,nt,nt,nt
O=C(NCc1ccc(F)cc1)C1CCCN(C(=O)Nc2ccccc2)C1 (stereo unspecified),50*,11,5,-1,20,6,19,0,6
Clc1ccccc1-c1nc(/C=N/N2CCOCC2)c2ccccn12,1,-8,-3,13,-95,-14,nt,nt,nt
Cc1ccc(C(=O)Cn2c(C(=O)/C=C/c3ccccc3)nc3ccccc32)cc1,48*,12,-3,-3,-4,-7,36,0,7
NS(=O)(=O)c1cccc(Nc2nc3ccccc3nc2NS(=O)(=O)c2ccc(Cl)cc2)c1,63*,12,1,0,i,14,53*,-1,6
COc1cc2ccnc(C=O)c2cc1OC,-8,nt,nt,nt,-120,nt,nt,nt,nt
COC(=O)c1cc(-c2ccc(OC)cc2)n[nH]1,-6,-17,12,2,11,-18,nt,nt,nt
CN(C)c1ccc(C(=S)Nc2ccccc2)cc1,1,6,14,18,-180,26,nt,nt,nt
OC(c1ccccc1)C(NCCNCc1ccccc1)c1ccccc1 (stereo unspecified),0,nt,nt,nt,3,nt,nt,nt,nt
CCOc1cc(CNc2ccccc2)cc(Br)c1OCc1ccc(F)cc1,49*,-3,9,14,22,6,14,0,3
COc1ccc(NC(=O)Cn2ccc(C(F)(F)F)n2)cc1S(=O)(=O)N1CCOCC1,14,-8,-9,1,6,-24,nt,nt,nt
